Assay results from PubChem BioAssay AID485344 (National Center for Advancing Translational Sciences (NCATS), 2010).
Screen size: about 340,000 compounds; about 6,900 (2%) were called active. Cut-off read from the data, not from the text of the source: active = inhibition above about 30%; inactive = below that, where a call was filed. Shown is part of a subset that was picked to be rich in actives.

molecular target: D(2) dopamine receptor (Homo sapiens) (UniProt P14416); assay: HTS Assay for Allosteric Antagonists of the Human D2 Dopamine Receptor: Primary Screen for Antagonists; settings: HEK293 TREx D2 cells, calcium flux, dopamine EC80; at 10 µM; hits give high values; note: 0% is about no effect
Outline: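 Cells plated overnight at 30 C with tetracycline; no-wash calcium dye, 30–90 min RT; 10 s baseline; compound pinned; 180 s read; EC80 dopamine added; another 180 s read.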

Chain of D(2) dopamine receptor (Homo sapiens) (P14416 whole entry, looked up): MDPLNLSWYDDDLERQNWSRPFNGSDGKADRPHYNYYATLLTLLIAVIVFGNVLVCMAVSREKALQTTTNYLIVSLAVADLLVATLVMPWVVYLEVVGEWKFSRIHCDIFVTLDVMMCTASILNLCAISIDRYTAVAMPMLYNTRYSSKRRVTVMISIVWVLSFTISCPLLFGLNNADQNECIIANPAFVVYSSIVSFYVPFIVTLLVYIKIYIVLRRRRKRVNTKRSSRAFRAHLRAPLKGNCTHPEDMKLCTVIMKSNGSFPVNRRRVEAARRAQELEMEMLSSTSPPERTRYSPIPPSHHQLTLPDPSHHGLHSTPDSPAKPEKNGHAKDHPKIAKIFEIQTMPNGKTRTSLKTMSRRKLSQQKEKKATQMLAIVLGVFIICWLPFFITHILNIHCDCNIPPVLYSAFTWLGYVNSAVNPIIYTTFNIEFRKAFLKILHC

inhibition, active:
COc1cc(OC)cc(C(=O)NC(=S)N2CCN(c3ccc(C(F)(F)F)cc3[N+](=O)[O-])CC2)c1 30%
COCCNC(=O)C1CCN(C(=O)C2CC(=O)N(c3ccc(C)cc3)C2)CC1 (stereo not given) 30%
O=C(NCCCN1CCN(c2ccccc2F)CC1)C1CCC(=O)N1C1CCCCC1 (stereo not given) 55.7%
CCN(C(=O)COC(=O)/C=C/c1nc2ccccc2s1)C1CCS(=O)(=O)C1 (stereo not given) 31.7%
COC(=O)C1=C(C)NC2=C(C(=O)c3ccccc32)C1c1ccc(-c2ccc(C(=O)O)cc2)o1 (stereo not given) 54.8%
O=C(NC1CCCC1)c1cc(-c2ccccc2)on1 37.6%
CC(C)c1ccc(NC(=O)Cn2ncc3ccccc32)cc1 32.4%
CC1CCCCC1NC(=O)CO/N=C/c1ccc(OC(F)F)cc1 (stereo not given) 34.1%
Cc1c(CC(=O)N2CCN(C(=O)C3COc4ccccc4O3)CC2)c(=O)oc2c(O)c(O)ccc12 (stereo not given) 60%
COc1ccc(NC(=O)CC2SC(N3CCCCC3)=NC2=O)cc1OC (stereo not given) 40.6%
CC(=O)Nc1ccc(NC(=O)C(C)OC(=O)c2ccccc2C(=O)c2ccc(Cl)c([N+](=O)[O-])c2)cc1 (stereo not given) 36.3%
O=C(c1ccc(=O)[nH]c1)N(Cc1ccco1)C1(C(=O)NC2CCCCC2)CCCCC1 37.6%
CC(C)c1ccc(OCC(O)CN2CCN(c3ccccn3)CC2)cc1 (stereo not given) 74.5%
Cc1ccc(S(=O)(=O)N(C)C)cc1NC(=O)CN1c2cccc3cccc(c23)S1(=O)=O 37%
O=C(Nc1ccccc1)C1CC(=O)n2c(nc3ccccc32)N1 (stereo not given) 33.6%
COc1ccc(NC(=O)c2sccc2SCC#N)cc1 31.6%
CCOc1ccccc1C(=O)NC1CC2CCCC(C1)N2Cc1ccccc1 (stereo not given) 92.5%
CC1CCCCN1C(=S)NCc1ccccc1 (stereo not given) 31.9%

inhibition, inactive:
NS(=O)(=O)c1cc(C(=O)OCC(=O)NNC(=O)c2ccccc2)ccc1Cl 2.99%
COc1cc(C)c(C)cc1S(=O)(=O)N1CCCc2ccccc21 -2.59%
O=C(/C=C/c1ccccc1[N+](=O)[O-])OCC(=O)N1CCCC1 4.52%
Cc1ccc(NC(=O)COc2coc(CN3CCc4ccccc4C3)cc2=O)cc1Cl -2.55%
CCCSc1nsc(N)n1 -5.55%
Cc1cccc(-c2ncc(CN3CCC(CO)(CCCc4ccccc4)CC3)cn2)c1 6.88%
Cc1ccc2[nH]c(=O)c(CN3CCCCC3)c(-c3ccccc3)c2c1 -4.98%
NC(=O)c1ccc(NC(=O)COC(=O)c2ccc([N+](=O)[O-])cc2)cc1 -23.5%
COC(=O)Cc1ccc(OC(=O)C2CCN(S(=O)(=O)c3ccc(OC)c(OC)c3)CC2)cc1 -7.28%
O=C(CSc1nc2[nH]c(=O)[nH]c(=O)c2s1)Nc1cccc(F)c1 -3.77%
S=C(NCc1ccco1)NCc1ccccc1Cl -9.44%
Cc1ccc(S(=O)(=O)NCCC(=O)NC2CCN(Cc3ccccc3)CC2)cc1 27.4%
CN1CCN(Cc2nc3cc(NC(=O)COc4ccc([N+](=O)[O-])cc4)ccc3n2C)CC1 -8.44%
CC(C)Oc1ccc(C(=O)NCC(=O)Nc2ccc3c(c2)CCC3)cc1 -1.68%
Cc1nc2ccccc2c(=O)n1NC(=O)c1ccccc1 -7.6%
COc1cccc(-c2cc(C(=O)N3CCN(c4ccccc4OC)CC3)no2)c1 3.44%
CC(C)n1ncc2c(C(=O)Nc3ccc(CC#N)cc3)cc(C3CC3)nc21 -20.3%
Cc1ccc(COC(=O)CN2C(=O)NC3(CCCC3)C2=O)cc1 -1.94%
Cc1cccc(OCC(O)CN2CCN(S(=O)(=O)c3ccc(C)cc3C)CC2)c1 (stereo not given) -1.31%
CN(C)CCOC1c2ccccc2-c2ccccc21 -3.38%
O=C(NCCN1CCN(Cc2ccccc2)CC1)c1cc2c(=O)[nH]c3ccccc3c2s1 -24.6%
CC1CN(c2nc(Nc3ccccc3)nc(N)c2[N+](=O)[O-])CC(C)O1 (stereo not given) 13.4%
CC1CN(CC(=O)NC(C)c2ccccc2)CC(C)O1 (stereo not given) 5.75%
COc1cc(C(=O)N2CCN(C/C=C/c3ccccc3)CC2)cc(OC)c1C 0.0553%
COc1ccccc1CNC(=O)CCCN1C(=O)NC2(CCCC2)C1=O 0.109%
COc1ccc(NS(=O)(=O)c2cc(NC(=O)COc3ccccc3F)ccc2OC)cc1 -11%
COc1cc(C(C)=O)ccc1OC(C)C(=O)Nc1ccc(S(=O)(=O)N2CCCC2)cc1 (stereo not given) -10.1%
Cc1ccc(NC(=O)COC(=O)CNC(=O)c2ccc(Cl)cc2Cl)cc1S(=O)(=O)N1CCOCC1 -10.2%
C=CCC(NC(=O)Cc1ccccc1)C(=O)NCCC (stereo not given) 1.08%
CC(C)CN(C(=O)CSc1nncn1C)C1CCS(=O)(=O)C1 (stereo not given) -28.1%
COc1ccc(S(=O)(=O)N(CC(=O)N/N=C/c2ccccc2C(=O)O)c2ccccc2OC)cc1 1.95%
O=c1oc2ccc(C#CC3(O)CCCCC3)cc2cc1-n1cc(-c2ccsc2)nn1 2.59%
COc1ccccc1OCC(=O)OCc1cc(-c2ccco2)on1 5.46%
COc1ccc(Nc2ncnc3sc(-c4ccccc4)cc23)c(OC)c1 -16.4%
CC(Sc1nnc(-c2cccs2)n1C1CC1)C(=O)NCC1CCCO1 (stereo not given) 13.5%
c1ccc(-c2ccccc2OCCN2CCCCC2)cc1 26.6%
COc1ccc(OC)c(CNC(=O)C2CCCN(c3nc4ccccc4o3)C2)c1 (stereo not given) -3%
COc1ccccc1C(=O)NCC(=O)NCCSc1ccc(Br)cc1 -18.2%
O=C(c1ccco1)N1CCN(C(=S)Nc2cc(F)cc(F)c2)CC1 -1.02%
CCCn1nnnc1NCc1ccc(OC)cc1 -21.1%
Cc1cc(=O)oc2cc(OCCC[n+]3ccccc3)ccc12 13.4%
Cc1cc(Br)ccc1NC(=S)NC1CCCC1 9.66%
Cc1ccc(S(=O)(=O)N2CCC(C(=O)OCC(=O)N(C)c3ccccc3)CC2)cc1C -7.26%
O=C(Nc1cccc(C(=O)NC2CC2)c1)c1ccc(F)c(S(=O)(=O)N2CCOCC2)c1 -7.88%
Cc1oc(-c2ccccc2F)nc1CS(=O)CC(=O)NCCN1CCCCC1C (stereo not given) -10.8%
COc1ccc(C2(C)ON(c3ccccc3C(F)(F)F)C2=O)cc1 (stereo not given) -4.74%
Cc1ccc2oc(=O)c3cnn(CC(=O)N4CCN(c5ccccn5)CC4)c3c2c1 -21.9%
CC1CCN(CC(O)COc2ccc(C(=O)c3ccccc3)cc2)CC1 (stereo not given) 2.36%
O=C(CN1CCCSc2ccccc21)N1CCN(S(=O)(=O)c2ccccc2)CC1 3.3%
Cc1c(Cl)cccc1NC(=S)NCc1ccc2c(c1)OCO2 -3.97%
CC1CCN(c2nc3c(c(=O)[nH]c(=O)n3C)n2CCCc2ccccc2)CC1 -0.868%
CN(CC(=O)Nc1ccc(F)cc1)CC(=O)Nc1ccc(Cl)c(S(=O)(=O)N2CCOCC2)c1 -2.29%
Cc1ccc(NC(=S)NC(=O)/C=C/c2ccc(Cl)cc2)cc1 -2.32%
COc1ccccc1C(=O)NC(CCSC)C(=O)N1CCN(C/C=C/c2ccccc2)CC1 (stereo not given) 3.22%
O=C(CN1C(=O)COc2ccccc21)NCCN1CCc2ccccc2C1 9.13%
O=C(Nc1ncc([N+](=O)[O-])s1)C1COc2ccccc2O1 (stereo not given) 5.74%
CCCCN(C)c1ccc([N+](=O)[O-])cc1 -0.645%
COC(=O)c1ccc(C)c(NC(=O)C2CC(=O)N(C3CCCC(C)C3C)C2)c1 (stereo not given) 25.8%
COc1ccc(-c2cc(C(=O)NCCCN3CCCC3=O)c3ccccc3n2)cc1OC 13.7%
CC(OC(=O)c1ccc(S(=O)(=O)N2CCOCC2)cc1)c1ccccc1 (stereo not given) -6.07%
Cc1ccc(CC(=O)Nc2ccc(S(=O)(=O)N3CCOCC3)cc2)cc1C 19%
CC(NC(=O)CN(C)S(=O)(=O)c1ccc(F)cc1)C1CC2CCC1C2 (stereo not given) 2.6%
Cc1ccc(S(=O)(=O)N(C)CC(=O)NCC(c2ccc(F)cc2)N2CCOCC2)cc1 (stereo not given) 12.3%
CCc1cccc(C)c1NC(=O)COC(=O)CC1CCCC1 -13.9%
O=C(OCC(=O)N1CCCC1)c1ccc(Cl)nc1 -5.57%
CCc1sc(C(=O)N2CCN(CC(=O)Nc3cccc(F)c3)CC2)cc1C 22.4%
COc1ccccc1CN1CCN(Cc2cc(OC)c(OC)cc2OC)CC1 -0.792%
CC(OC(=O)c1ccccc1NCCO)C(=O)Nc1ccnn1C(C)C (stereo not given) -18.3%
N#Cc1ccc(C2=CC(=O)C[C@H](c3ccc(Cl)cc3)C2)cc1 -1.65%
O=C(Cc1ccc(S(=O)(=O)N2CCOCC2)s1)N1CCN(c2ccc(C(F)(F)F)cc2[N+](=O)[O-])CC1 -7.45%
Cc1c(CN2CCC(C)CC2)c(=O)n(-c2ccccc2)n1C -7.69%
C#CCOCCOCCOCCNc1nc(N2CCN(C(=O)[C@H](CCCCN)n3cc(CCC(=O)O)nn3)CC2)nc(N2CCN(C(=O)[C@H](CCCCN)n3cc(CC(C)O)nn3)CC2)n1 (stereo not given in full) -5%
